Records with an inconclusive call do not appear. Active and inactive are the calls of the source. Calls come from the whole dose curve; as a rule, active = well fitted curve in the direction sought with a large enough effect; inconclusive = small, poorly fitted or top-dose-only effect, or another doubt; inactive = no such curve, though single readings can be large; an effect the other way counts as inactive or inconclusive.
What was measured:
[1] = HPAF-II Cancer Cell Toxicity qHTS against the NCATS CANVASS Library (AID 1347346); note: series mostly up to about 38 µM; nearly all actives have a fitted effect of over 55% in size
Procedure, shortened: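 Luminescence from CellTiter-Glo, added after 72 h compound exposure and a 15 min room-temperature incubation, served as the viability readout. HPAF-II cells (1000/well) received an 11-point concentration series.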

[2] = UWB1.289 Cancer Cell Toxicity qHTS against the NCATS CANVASS Library (AID 1347347); note: series mostly up to about 38 µM; nearly all actives have a fitted effect of over 60% in size
Procedure, shortened: (§1)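 Quantitative HTS format: an 11-concentration series was applied to 1000 cells/well following a 4-hour attachment. Cultures ran 72 hours before ATP luminescence detection by CellTiter-Glo.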

[3] = OV-SAHO Cancer Cell Toxicity qHTS against the NCATS CANVASS Library (AID 1347348); note: series mostly up to about 38 µM; nearly all actives have a fitted effect of over 55% in size
Procedure, shortened: as §1

[4] = Panc-1005 Cancer Cell Toxicity qHTS against the NCATS CANVASS Library (AID 1347349); note: series mostly up to about 38 µM; nearly all actives have a fitted effect of over 60% in size
Procedure, shortened: as §1

[5] = SW1088 Cancer Cell Toxicity qHTS against the NCATS CANVASS Library (AID 1347350); note: nearly all actives have a fitted effect of over 75% in size
Procedure, shortened: as §1

[6] = U-118MG Cancer Cell Toxicity qHTS against the NCATS CANVASS Library (AID 1347351); note: series mostly up to about 38 µM
Procedure, shortened: as §1

[7] = COV-362 Cancer Cell Toxicity qHTS against the NCATS CANVASS Library (AID 1347352); note: series mostly up to about 38 µM
Procedure, shortened: (§2)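 Luminescent ATP read-out (CellTiter-Glo, 15min at room temperature) measures survival after cells face an 11-point compound series for 72 hours at 37 degrees C/5% CO2.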

[8] = A2780 Cisplatin Sensitive Ovarian Cancer Cell Toxicity qHTS against the NCATS CANVASS Library (AID 1347353); note: nearly all actives have a fitted effect of over 60% in size
Procedure, shortened: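 Luminescent ATP content (ATPLite, 10 min at room temperature) served as the read-out after cells had been exposed to compounds for 72 hours at 37 °C. Dosing followed an 11-point concentration series.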

[9] = UWB1.289-WTBRCA1 Cancer Cell Toxicity qHTS against the NCATS CANVASS Library (AID 1347354)
Procedure, shortened: as §2

[10] = HEK-293 Cancer Cell Toxicity qHTS against the NCATS CANVASS Library (AID 1347355); note: series mostly up to about 46 µM; nearly all actives have a fitted effect of over 65% in size
Procedure, shortened: as §2

[11] = HPAF-II 24hr Apoptosis Induction qHTS against the NCATS CANVASS Library (AID 1347356)
Procedure, shortened: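 Luminescent caspase-3/7 signal (DEVD substrate, Caspase-Glo) served as read-out, taken 15 min after reagent addition to HPAF-II cells exposed 24 h to compounds.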

[12] = HPAF-II 12hr Apoptosis Induction qHTS against the NCATS CANVASS Library (AID 1347358)
Procedure, shortened: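 500 HPAF-II cells/well; cmpds 11-pt; 12 hr, 37 degrees C/5% CO2; Caspase-Glo 3/7 added, 15 min RT dark; luminescence read. Doxorubicin titration as control.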

[13] = HEK293 24hr Apoptosis Induction qHTS against the NCATS CANVASS Library (AID 1347359)
Procedure, shortened: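 Caspase-3/7 activation measured as luminescence from the DEVD-based Caspase-Glo reagent, 15 min at room temperature, following 24-hour compound treatment of HEK293 cells.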

[14] = HEK293 12hr Apoptosis Induction qHTS against the NCATS CANVASS Library (AID 1347361)
Procedure, shortened: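 Luminescent caspase-3/7 signal, proportional to enzyme activity, was recorded from HEK293 cultures in DMEM + 10% FBS treated for 12 hours with titrated natural products (11 points). Doxorubicin (0.1nM - 4uM) served as control.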

[15] = test system: NAD(P)H diaphorase (Clostridium kluyveri); assay: Diaphorse counterscreen qHTS: Assay Interference Panel against the NCATS CANVASS Library (AID 1347362)
Procedure, shortened: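 Counterscreen for coupling-enzyme interference: resorufin fluorescence from resazurin/NADH turnover, read after 5 min at room temperature. Compounds were tested over an 11-point series after 15 min dark preincubation with diaphorase in PBS-Tween.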

[16] = target: Luciferin 4-monooxygenase (Photinus pyralis) (UniProt P08659); assay: Firefly luciferase counterscreen qHTS: Assay Interference Panel against the NCATS CANVASS Library (AID 1347363); note: series mostly up to about 57 µM
Sequence of Luciferin 4-monooxygenase (Photinus pyralis) (P08659 whole entry, looked up): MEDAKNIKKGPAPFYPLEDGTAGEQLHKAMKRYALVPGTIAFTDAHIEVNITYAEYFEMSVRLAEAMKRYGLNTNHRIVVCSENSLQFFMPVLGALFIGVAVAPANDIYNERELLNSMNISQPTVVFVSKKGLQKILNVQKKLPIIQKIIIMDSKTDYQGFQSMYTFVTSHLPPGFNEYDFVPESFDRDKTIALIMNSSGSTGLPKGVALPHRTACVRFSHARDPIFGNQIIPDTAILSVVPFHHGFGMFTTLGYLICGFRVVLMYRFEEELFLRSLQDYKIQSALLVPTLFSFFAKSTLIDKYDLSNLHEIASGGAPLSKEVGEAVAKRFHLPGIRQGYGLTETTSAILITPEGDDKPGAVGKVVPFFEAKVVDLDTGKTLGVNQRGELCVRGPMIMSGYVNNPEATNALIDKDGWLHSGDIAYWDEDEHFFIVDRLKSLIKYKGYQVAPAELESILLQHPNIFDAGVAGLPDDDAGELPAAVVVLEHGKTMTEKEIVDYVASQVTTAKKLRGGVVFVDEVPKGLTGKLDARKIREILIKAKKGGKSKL
Procedure, shortened: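 Luminescence inhibition readout: compounds (11-point qHTS) sat 15 min at room temperature with substrate mix (0.013 mM luciferin and ATP), then firefly luciferase was added and signal read 5 min later.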

[17] = KB-8-5-11 Cancer Cell Toxicity qHTS against the NCATS CANVASS Library (AID 1347364); note: series mostly up to about 46 µM; nearly all actives have a fitted effect of over 75% in size
Procedure, shortened: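 Plate 500 KB-8-5-11 cells per well in DMEM + 10% FBS, add compounds by pin transfer, incubate 72 hr at 37C. Add CellTiter-Glo, wait 10 minutes at room temperature, read luminescence.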

[18] = KB-3-1 Cancer Cell Toxicity qHTS against the NCATS CANVASS Library (AID 1347366); note: series mostly up to about 46 µM; nearly all actives have a fitted effect of over 75% in size
Procedure, shortened: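 Cytotoxicity toward KB-3-1 cells (500/well, DMEM + 10% FBS) was scored by CellTiter-Glo luminescence following 72 hr exposure at 37C, with bortezomib titrated as control.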

[19] = qHTS for ATAD5 Agonist screened against the NCATS CANVASS Library (AID 1347367);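 note: luciferase reporter driven by ATAD5 which rises upon DNA damage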
Procedure, shortened: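 Genotoxicity was scored as increased ATAD5-luciferase luminescence in HEK293T after 16hr of exposure, with cell viability measured by fluorescence beforehand in the same well.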

[20] = MCF7 Cancer Cell Toxicity qHTS against the NCATS CANVASS Library (AID 1347369)
Procedure, shortened: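 This 72 hr qHTS scored MCF7 viability by CellTiterGlo luminescence, with 500 cells/well; bortezomib titration ran as control.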

Measured: Potency

CN(C)Cc1c[nH]c2ccccc12
inactive: all assays above

NCCc1ccccc1
inactive: all assays above

From PubChem BioAssay (NCATS)
